Compound activity: PubChem, National Center for Advancing Translational Sciences (NCATS)
Most compounds without a hit are left out; they make up all but 2.3% or so of the library.
Nrf2 ARE act: qHTS of Nrf2 Activators; AREc32 ARE-luciferase reporter (MCF7-derived line), luminescence, 24 h; Potency, µM (highest dose often 46.1 µM), for the others: top-dose activation, usual class: activators; 410,000 tested, 0.31% active; also: potency is read from the fitted curve at half-maximal effect; % of control where 0% means no effect; nearly all actives have a fitted effect of over 65% in size
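Nrf2 activation is followed as ARE-luciferase induction in the AREc32 line after one day of compound treatment; luminescence is read with Steady-Glo.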
Anesthetic bind: qHTS Assay for Identification of Novel General Anesthetics. Potency, µM (doses to about 77.5 µM), for the others: at the top dose activity change, negative = displacement, usual class: inhibitors. Ferritin light chain (Equus caballus), P02791. apoferritin/1-aminoanthracene competitive binding, fluorescence. 350,000 tested, 0.074% active; also: potency is read from the fitted curve at half-maximal effect; % is scaled to controls: 0 for no effect and ±100 for the full control effect; nearly all actives have a fitted effect of over 20% in size
Target sequence (P02791 2-175 limits assumed): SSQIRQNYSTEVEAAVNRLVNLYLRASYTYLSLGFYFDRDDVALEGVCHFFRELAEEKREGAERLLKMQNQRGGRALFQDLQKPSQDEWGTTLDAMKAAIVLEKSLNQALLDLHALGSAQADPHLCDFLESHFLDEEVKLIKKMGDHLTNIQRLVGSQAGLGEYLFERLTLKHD
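10 uM apoferritin + 50% sat. 1-AMA, PBS; cpd 10 min RT; Ex380/Em535 endpoint; normalized to free probe vs complex; 4-param Hill fit; propofol titration as pos. ctrl.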
Nrf2 inh: Nrf2 qHTS screen for inhibitors; 360,000 tested, 2.1% active; Potency, µM (doses to about 46 µM), inactives show at the highest dose activity change, negative = inhibition, actives largely listed as inhibitors; A549 ARE-Fluc reporter, luciferase luminescence, 18-24 h; also: potency is read from the fitted curve at half-maximal effect; % is scaled to controls: 0 for no effect and ±100 for the full control effect; nearly all actives have a fitted effect of over 60% in size
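Quantitative HTS in A549 cells stably bearing an antioxidant response element-firefly luciferase construct. Inhibition of Nrf2-driven transcription was scored by luminescence after 18-24 h of compound exposure at 37 °C.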
Giardia kill: Small Molecules that selectively kill Giardia lamblia: qHTS; activity change, % at 7.66 µM, hits read low; Giardia lamblia trophozoite viability; 340,000 tested, 0.15% active; AID 540267, 2011; in the data active = activity change below about -80%; inconclusive = between about -30% and that limit;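 also: parasites exposed to compound for two days anaerobically before the ATP read; % is scaled to controls: 0 for no effect and ±100 for the full control effect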
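ATP-content bioluminescence gauges trophozoite survival. Cells (100/well) receive compound and incubate anaerobically for 48 hrs at 37 deg C; detection reagent follows for 15-30 min at room temperature.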
mIDH1 inhibitor: qHTS for Inhibitors of mutant isocitrate dehydrogenase 1 (IDH1): qHTS | 390,000 tested, 0.093% active | AID 602179, 2012 | Potency, µM (top dose mostly 76.6 µM), for the others: at the highest dose activity change, negative = inhibition, hits mostly inhibitors | Isocitrate dehydrogenase [NADP] cytoplasmic (Homo sapiens), O75874 | IDH1-R132H enzyme, NADPH consumption, diaphorase/resazurin fluorescence; also: potency is read from the fitted curve at half-maximal effect; % is scaled to controls: 0 for no effect and ±100 for the full control effect; nearly all actives have a fitted effect of over 65% in size
Target sequence (O75874 whole entry R132H, stated change not applied): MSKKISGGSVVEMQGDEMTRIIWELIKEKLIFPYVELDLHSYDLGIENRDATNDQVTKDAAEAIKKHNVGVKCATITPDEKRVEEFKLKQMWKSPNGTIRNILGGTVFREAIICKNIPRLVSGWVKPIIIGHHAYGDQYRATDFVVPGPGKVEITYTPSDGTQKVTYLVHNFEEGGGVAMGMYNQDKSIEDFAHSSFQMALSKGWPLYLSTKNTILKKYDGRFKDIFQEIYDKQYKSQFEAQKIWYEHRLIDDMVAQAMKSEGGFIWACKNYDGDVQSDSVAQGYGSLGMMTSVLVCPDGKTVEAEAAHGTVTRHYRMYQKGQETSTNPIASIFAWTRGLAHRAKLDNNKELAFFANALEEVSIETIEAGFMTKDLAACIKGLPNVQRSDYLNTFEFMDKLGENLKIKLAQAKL
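IDH1-R132H (0.5 ug/mL) preincubated 30 min with compound, then NADPH (0.016 mM) and alpha-KG (2 mM) added; 80 min at RT, pH 7.5. Remaining NADPH coupled via diaphorase/resazurin to fluorescence (540/590 nm); concentration-response curves normalized to no-enzyme control.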
A549 tox-1: Nrf2 qHTS screen for inhibitors: counterscreen for cytotoxicity | Potency, µM (doses to about 46 µM), for inactives: at the top dose activity change, negative = cytotoxicity, hits mostly inhibitors | A549 ARE-Fluc cells, CellTiter-Fluor viability, 18-24 h | 390,000 tested, 0.16% active; also: potency is read from the fitted curve at half-maximal effect; % is scaled to controls: 0 for no effect and ±100 for the full control effect
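A549 ARE_Fluc cells in 5% FBS OPTI-MEM were exposed to compounds in concentration-response for 18-24 h at 37 deg C. Viability was read by CellTiter-Fluor fluorescence (Ex 405/Em 525) after 30 min, before the luciferase read.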
FLuc enzyme inh: Nrf2 qHTS screen for inhibitors: Purified Fluc Biochemical Counterscreen for Hit Validation; shares compounds with Nrf2 inh; purified firefly luciferase, luminescence inhibition; Potency, µM (titrated, usually from 57.5 µM), without a hit: at the highest dose activity change, negative = inhibition, hits mostly inhibitors; 1,400 tested, 4% active; also: potency is read from the fitted curve at half-maximal effect; % is scaled to controls: 0 for no effect and ±100 for the full control effect; nearly all actives have a fitted effect of over 65% in size
A549 tox-2: Nrf2 qHTS screen for inhibitors: A549 ARE-Fluc Cytotoxicity Counterscreen for Hit Validation; A549 ARE-Fluc cells, cytotoxicity counterscreen; shares compounds with Nrf2 inh; 1,400 tested, 2% active; Potency, µM (titrated, usually from 46.1 µM), without a hit: top-dose activity change, negative = cytotoxicity, hits mostly inhibitors;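 also: potency is read from the fitted curve at half-maximal effect; cells exposed to compounds for 18 to 24 hours; % is scaled to controls: 0 for no effect and ±100 for the full control effect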
Nrf2 ARE inh: Nrf2 qHTS screen for inhibitors: Nrf2 A549 ARE-Fluc Confirmation Assay for Hit Validation | Potency, µM (top dose mostly 46.1 µM), for the others: top-dose activity change, negative = inhibition, usual class: inhibitors | 1,400 tested, 74% active | AID 720524, 2013 | A549 ARE-firefly luciferase reporter, luminescence | shares compounds with Nrf2 inh; also: potency is read from the fitted curve at half-maximal effect; % is scaled to controls: 0 for no effect and ±100 for the full control effect; nearly all actives have a fitted effect of over 65% in size
* = called active by the depositor. Unless noted, calls follow the shape of the dose curve; as a rule, active = well fitted curve in the direction sought with a large enough effect; inconclusive = small, poorly fitted or top-dose-only effect, or another doubt; inactive = no such curve, though single readings can be large; an effect the other way counts as inactive or inconclusive.

How did CCOc1ccc2c(c1)C(=NNC(=O)c1ccncc1)c1cc(OCC)ccc1-2 do in these assays?
Nrf2 ARE act: 3%; Anesthetic bind: -15%; Nrf2 inh: 5.8µM*; Giardia kill: -5; mIDH1 inhibitor: 8%; A549 tox-1: -18%; FLuc enzyme inh: inconclusive; A549 tox-2: inconclusive; Nrf2 ARE inh: 5.2µM*

What do the screens show for `CC1CCCN(S(=O)(=O)c2ccc(C(=O)Nc3nnc(-c4ccco4)o3)cc2)C1` (stereo unspecified)?
Nrf2 ARE act: 3%; Anesthetic bind: -4%; Nrf2 inh: 8.2µM*; Giardia kill: 2; mIDH1 inhibitor: 3%; A549 tox-1: -18%; FLuc enzyme inh: -1%; A549 tox-2: inconclusive

Results for Cn1c2cc(C#N)sc2c2cnn(Cc3ccccc3F)c(=O)c21 ?
Nrf2 inh: 13%; A549 tox-1: -4%

How did CC(=O)c1sc(NC(=O)C2(F)C(F)(F)C(F)(F)C(F)(F)C(F)(F)C2(F)F)nc1C do in these assays?
Nrf2 ARE act: 7%; Anesthetic bind: inconclusive; Nrf2 inh: 5.8µM*; Giardia kill: 0; mIDH1 inhibitor: -7%; A549 tox-1: inconclusive; FLuc enzyme inh: inconclusive; A549 tox-2: inconclusive; Nrf2 ARE inh: 6.5µM*

How did Cn1c2cc(Br)sc2c2cnn(Cc3ccccc3F)c(=O)c21 do in these assays?
Nrf2 inh: 3%; A549 tox-1: -3%

Results for COc1ccc(N2CCN(c3ncnc4onc(C)c34)CC2)cc1 ?
Nrf2 ARE act: -1%; Anesthetic bind: -10%; Nrf2 inh: 9.2µM*; mIDH1 inhibitor: -16%; A549 tox-1: 5%; FLuc enzyme inh: 3%; A549 tox-2: -2%; Nrf2 ARE inh: 7.3µM*

How did Cc1ccnc(SCC(=O)Nc2sc3c(c2C#N)CCCC3)n1 do in these assays?
Nrf2 ARE act: 4%; Anesthetic bind: inconclusive; Nrf2 inh: 9.2µM*; Giardia kill: -10; mIDH1 inhibitor: 6%; A549 tox-1: -21%; FLuc enzyme inh: -4%; A549 tox-2: -20%

How did O=C(Oc1ccc(N(Cc2cccs2)C2=NS(=O)(=O)c3ccccc32)cc1)c1ccccc1Cl do in these assays?
Nrf2 ARE act: -1%; Anesthetic bind: -5%; Nrf2 inh: 1µM*; Giardia kill: 12; mIDH1 inhibitor: 4%; A549 tox-1: -5%; FLuc enzyme inh: -2%; A549 tox-2: -1%; Nrf2 ARE inh: 3.7µM*

How did O=C(CN1C(=O)COc2ccc(S(=O)(=O)N3CCCC3)cc21)N1CCN(c2ccc(Cl)cc2)CC1 do in these assays?
Nrf2 ARE act: 3%; Anesthetic bind: 13%; Nrf2 inh: inconclusive; mIDH1 inhibitor: 5%; A549 tox-1: -1%

How did CCc1ccc(OCCCCn2c(CCNC(=O)C3CCCCC3)nc3ccccc32)cc1 do in these assays?
Nrf2 inh: 3%; Giardia kill: -2; A549 tox-1: -3%

Results for O=S(=O)(Nc1nccs1)c1ccc(Br)cc1 ?
Nrf2 ARE act: 1%; Anesthetic bind: -4%; Nrf2 inh: 5%; Giardia kill: -3; mIDH1 inhibitor: 1%; A549 tox-1: 0%

Results for CCCCOc1cccc(C(=O)Nc2ccc3oc(-c4cccnc4)nc3c2)c1 ?
Nrf2 ARE act: -1%; Anesthetic bind: -11%; Nrf2 inh: 6.5µM*; mIDH1 inhibitor: -10%; A549 tox-1: -11%; FLuc enzyme inh: -16%; A549 tox-2: -1%; Nrf2 ARE inh: 7.3µM*

How did S=C(NCCCc1cnc[nH]1)NCCCN(Cc1ccc(Cl)cc1)c1ccc(Br)cc1 do in these assays?
Nrf2 inh: inconclusive; Giardia kill: 5; A549 tox-1: -9%

What do the screens show for `O=C(Cn1ncc2ccsc2c1=O)N1CCN(c2ccccc2)CC1`?
Nrf2 ARE act: -1%; Anesthetic bind: -13%; Nrf2 inh: inconclusive; mIDH1 inhibitor: -4%; A549 tox-1: 3%

Results for COc1ccc(-n2c(=O)c3c(c4cc(OC)ccc4n3C)n(Cc3ccc(F)cc3Cl)c2=O)cc1 ?
Nrf2 ARE act: -1%; Anesthetic bind: -4%; Nrf2 inh: 28%; mIDH1 inhibitor: 19%; A549 tox-1: 4%

What do the screens show for `Cc1sc2ncnc(NCCc3ccc(S(N)(=O)=O)cc3)c2c1C`?
Nrf2 ARE act: 7%; Anesthetic bind: 3%; Nrf2 inh: 2.3µM*; Giardia kill: 5; mIDH1 inhibitor: 0%; A549 tox-1: -20%; FLuc enzyme inh: 0%; A549 tox-2: -11%; Nrf2 ARE inh: 6.5µM*

How did CCc1ccc(-n2c(=O)c3c(C)c(C(=O)N(C)C)sc3n(Cc3ccccc3C#N)c2=O)cc1 do in these assays?
Nrf2 ARE act: 1%; Anesthetic bind: -8%; mIDH1 inhibitor: 0%; A549 tox-1: 6%

How did COc1ccc(CCNc2ncnc3sccc23)cc1OC do in these assays?
Nrf2 ARE act: 1%; Anesthetic bind: -5%; Nrf2 inh: 0.58µM*; Giardia kill: 8; mIDH1 inhibitor: -1%; A549 tox-1: -6%; FLuc enzyme inh: -20%; A549 tox-2: 1%; Nrf2 ARE inh: 0.52µM*

What do the screens show for `Fc1ccc(N2CCN(c3ncnc4c3nc3n4CCCC3)CC2)cc1`?
Nrf2 ARE act: 0%; Anesthetic bind: 1%; Nrf2 inh: inconclusive; mIDH1 inhibitor: 13%; A549 tox-1: 7%

What do the screens show for `CC(C)C[C@H](NC(=O)[C@H](Cc1ccccc1)C[C@@H](O)[C@H](Cc1ccccc1)NC(=O)OC(C)(C)C)C(=O)N[C@@H](Cc1ccccc1)C(N)=O`?
Anesthetic bind: -9%
